Molecules are shown by their SMILES. Several values for one entry are separate records, joined by “and”; a condition that tells them apart may be missing. Equal values may be shown once. Compounds without any hit were thinned out: in the full panel of roughly 83,000, 20% have a hit.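 Cell lines were cultured in 96-well plates, exposed to a single compound concentration, and assessed for percent growth 48 hours later.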 Unmarked numbers belong to inactive results. Activity calls are given as the source filed them. The calls were made as follows: active = growth percent below 10; inactive = the rest.

Common to all, as to assay: NCI-60 one-dose screen, 48 h (100 = growth as untreated, 0 = no growth, -100 = all killed)
Assay [1] has as its system SR leukemia. The note with it: 10 µM unless noted.
In assay [2] the test system is RPMI-8226 leukemia. The note with it: 10 µM unless noted.
The subject of assay [3] is OVCAR-8 ovarian.
The subject of assay [4] is OVCAR-4 ovarian.
Assay [5] has as its system SK-OV-3 ovarian. The note with it: 10 µM unless noted.
Assay [6] concerns IGROV1 ovarian. The note with it: 10 µM unless noted.
Assay [7] concerns OVCAR-3 ovarian.
Assay [8] concerns HS 578T breast.
Assay [9] has as its system NCI/ADR-RES ovarian.
Assay [10] deals with T-47D breast.
Assay [11] concerns MDA-MB-435 melanoma.
Assay [12] relates to SW-620 colon.
The subject of assay [13] is MCF7 breast.
The subject of assay [14] is HCT-116 colon.
Assay [15] relates to HCC-2998 colon.
For assay [16], the system named is KM12 colon.
Assay [17] has as its system BT-549 breast. The note with it: 10 µM unless noted.
Assay [18] concerns OVCAR-5 ovarian.

In the case of `CCOc1ccc2c(S(=O)(=O)O)cccc2c1[N+](=O)[O-]`, the growth was 100% and 94.2% in assay [1]; 98.1% and 95.9% in assay [2]; 104% and 97.6% in assay [3] (10 µM unless noted); 123% and 109% in assay [4] (10 µM unless noted); 102% and 106% in [5]; 96.3% and 114% in assay [6]. The growth is 107% and 112% in assay [7] (10 µM unless noted); 102% and 94.5% in assay [8] (10 µM unless noted); 103% and 106% in assay [9] (10 µM unless noted); 114% and 111% in assay [10] (10 µM unless noted); 108% and 106% in assay [11] (10 µM unless noted); 107% and 98.2% in [12] (10 µM unless noted). Moreover, the growth in assay [13] (10 µM unless noted) is 107% and 104%; in assay [14] (10 µM unless noted), 101%; in assay [15] (10 µM unless noted), 109%; in [16] (10 µM unless noted) it was 98.1% and 103%.

For `S=C1SCN(Cc2ccccc2)CN1Cc1ccccc1`, the growth in [1] is 52.9%; in assay [2], 17%; in assay [3] (10 µM unless noted), 93.3%; in assay [4] (10 µM unless noted) it was 86.4%; in [5], 103%; in assay [6] it was 34.5%. The growth in assay [7] (10 µM unless noted) is 32.4%; in assay [9] (10 µM unless noted), 73.6%; in assay [10] (10 µM unless noted) it was 41.4%; in assay [17] it was 93.6%; in assay [11] (10 µM unless noted) it was 85.5%; in assay [12] (10 µM unless noted), 32.9%. The growth in assay [13] (10 µM unless noted) is 17.8%; in [14] (10 µM unless noted) it was 7.28% (active); in assay [16] (10 µM unless noted), 5.8% (active).

Consider `Cc1c(Cl)cccc1NCN1C(=O)c2ccccc2C1=O`, for which the growth in [2] was 105%; in assay [3] (10 µM unless noted) it was 99.8%; in assay [18] (10 µM unless noted), 107%; in [4] (10 µM unless noted), 108%; in [5] it was 106%; in assay [6], 116%. Also, the growth was 114% in assay [7] (10 µM unless noted); 118% in [8] (10 µM unless noted); 110% in assay [9] (10 µM unless noted); 94.4% in assay [10] (10 µM unless noted); 106% in assay [17]; 104% in assay [11] (10 µM unless noted). The growth in [12] (10 µM unless noted) was 110%; in [13] (10 µM unless noted) it was 97.6%; in assay [14] (10 µM unless noted), 116%; in [15] (10 µM unless noted) it was 111%; in [16] (10 µM unless noted), 103%.

With `Nc1ccn(C2OC(CO)C(O)C2O)c(=O)n1` (stereo unspecified), the growth in assay [1] is 14.8%; in assay [3] (10 µM unless noted), 40.1% and 97.2% and 101%; in assay [4] (10 µM unless noted) it was 99.9% [middle of 4 runs]; in assay [6] it was 50.9% and 10.1% and 106%; in assay [10] (10 µM unless noted) it was 55.5% and 58.3% and 101%.

As to `COc1ccc(Cl)cc1C(=O)NCCc1ccc(S(=O)(=O)NC(=O)NC2CCCCC2)cc1`, the growth was 104% and 99.5% in assay [2]; 99.8% and 100% in assay [3] (10 µM); 67.3% in [3] (100 µM); 111% and 112% in assay [18] (10 µM); 101% in assay [18] (100 µM); 117% and 103% in [4] (10 µM). The growth in assay [4] (100 µM) was 58.7%; in [5], 103% and 96.1%; in assay [7] (10 µM), 112% and 121%; in assay [7] (100 µM), 66.1%; in [8] (10 µM), 94.7% and 110%; in assay [8] (100 µM), 54.8%. Moreover, the growth in assay [9] (10 µM) is 103% and 107%; in assay [9] (100 µM) it was 76.6%; in assay [10] (10 µM) it was 86% and 87.6%; in assay [10] (100 µM), 52.3%; in assay [11] (10 µM) it was 103% and 107%; in assay [11] (100 µM), 69.5%. Besides, the growth in assay [12] (10 µM) was 99.3% and 109%; in [12] (100 µM), 82.9%; in assay [13] (10 µM) it was 108% and 102%; in [13] (100 µM) it was 66.1%; in assay [14] (10 µM) it was 110% and 96.1%; in assay [14] (100 µM), 67.3%. Also, the growth is 126% and 118% in assay [15] (10 µM); 87.4% in assay [15] (100 µM); 109% and 108% in assay [16] (10 µM); 60.1% in assay [16] (100 µM).

Values taken from PubChem BioAssay (NCI).
